Laboratory results taken from PubChem BioAssay.
The source made the active and inactive calls. Unless noted, how the calls were made is not given here.

Legend:
[1] = HepG2 liver cancer cell viability effects, profiling panel, resazurin fluorescence, 24 h, PK04 Diversity Set (AID 1172); conditions: higher = more signal; further: test concentration not given here
[2] = basal S. cerevisiae growth modulation, no modifier, primary screen, OD600, strain BY4716, 24 h, basal condition (AID 1173); conditions: OD600, 24 h, higher = more signal, called active from +8 up or from −8 down
[3] = MM1S myeloma cell viability, profiling panel, resazurin fluorescence, basal, 24 h, PK04 Diversity Set (AID 1174); conditions: higher = more signal, called active from +8 up or from −8 down;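 further: MM1S multiple myeloma cell line; test concentration not given here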
[4] = target: Dihydroorotate dehydrogenase (quinone), mitochondrial (Plasmodium falciparum (isolate 3D7)) (UniProt Q08210); assay: PfDHODH enzyme inhibitors, primary screen, biochemical, C-terminal His tag, absorbance 600 nm (AID 1175); conditions: DCIP absorbance 600 nm, higher = more signal, called active from +8 up or from −8 down;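 further: recombinant parasite enzyme with a five histidine tag at its C terminus; test concentration not given here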
Dihydroorotate dehydrogenase (quinone), mitochondrial (Plasmodium falciparum (isolate 3D7)), sequence (Q08210 whole entry, looked up): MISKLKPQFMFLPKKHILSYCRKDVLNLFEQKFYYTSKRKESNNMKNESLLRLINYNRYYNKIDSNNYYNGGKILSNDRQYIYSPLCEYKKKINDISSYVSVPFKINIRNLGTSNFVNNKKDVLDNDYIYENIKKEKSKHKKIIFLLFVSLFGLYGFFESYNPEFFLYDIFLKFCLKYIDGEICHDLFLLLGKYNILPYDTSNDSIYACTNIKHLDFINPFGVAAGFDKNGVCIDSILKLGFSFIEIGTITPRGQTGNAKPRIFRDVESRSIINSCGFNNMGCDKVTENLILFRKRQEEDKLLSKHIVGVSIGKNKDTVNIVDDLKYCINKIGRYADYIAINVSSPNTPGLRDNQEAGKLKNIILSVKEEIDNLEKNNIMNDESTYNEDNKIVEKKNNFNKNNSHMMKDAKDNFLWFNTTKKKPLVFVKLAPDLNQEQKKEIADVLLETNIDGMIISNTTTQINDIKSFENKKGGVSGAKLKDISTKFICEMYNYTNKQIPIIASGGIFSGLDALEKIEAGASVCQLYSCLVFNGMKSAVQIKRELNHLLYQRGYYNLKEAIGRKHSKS

[5] = P. aeruginosa biofilm formation inhibitors, primary screen, strain PAO1, LB-PBS medium, absorbance 600 nm (AID 1176); further: test concentration not given here; conditions: P. aeruginosa PAO1 growth/biofilm, A600, 12 h; higher = more signal
[6] = S. cerevisiae RM11-1a growth modifiers, primary screen, strain RM11-1a, OD600, basal, 24 h (AID 1177); conditions: OD600, 24 h, higher = more signal, called active from +8 up or from −8 down;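 further: cultures grown under basal conditions with no added stressor; test concentration not given here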
[7] = E. coli acrAB mutant growth effects, primary screen, E. coli filamentation inducers, strain DRC39, OD650, 24 h (AID 1178); conditions: higher = more signal, called active from +8 up or from −8 down;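 further: growth measured as culture turbidity by optical density at 650 nm; test concentration not given here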
[8] = E. coli acrAB mutant growth effects, primary screen, E. coli filamentation inducers, strain DRC39, OD650, 48 h (AID 1179);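 further: screen aims at cell division blockers that make cells filament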; conditions: E. coli DRC39 delta-acrAB growth, higher = more signal, called active from +8 up or from −8 down
[9] = RPMI8226 myeloma cell viability, profiling panel, resazurin fluorescence, basal, 24 h, PK04 Diversity Set (AID 1180); conditions: higher = more signal;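 further: RPMI8826 multiple myeloma cell line at 5000 cells per well; test concentration not given here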
[10] = target: E3 ubiquitin-protein ligase XIAP (Homo sapiens) (UniProt P98170); assay: XIAP binders, primary screen, biophysical, small-molecule microarray, fluorescence 635 nm (AID 1181); conditions: small-molecule microarray binding, higher = more signal;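 further: score merges 667 nm emission and signal to noise over triplicate slides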
E3 ubiquitin-protein ligase XIAP (Homo sapiens), sequence (P98170 whole entry, looked up): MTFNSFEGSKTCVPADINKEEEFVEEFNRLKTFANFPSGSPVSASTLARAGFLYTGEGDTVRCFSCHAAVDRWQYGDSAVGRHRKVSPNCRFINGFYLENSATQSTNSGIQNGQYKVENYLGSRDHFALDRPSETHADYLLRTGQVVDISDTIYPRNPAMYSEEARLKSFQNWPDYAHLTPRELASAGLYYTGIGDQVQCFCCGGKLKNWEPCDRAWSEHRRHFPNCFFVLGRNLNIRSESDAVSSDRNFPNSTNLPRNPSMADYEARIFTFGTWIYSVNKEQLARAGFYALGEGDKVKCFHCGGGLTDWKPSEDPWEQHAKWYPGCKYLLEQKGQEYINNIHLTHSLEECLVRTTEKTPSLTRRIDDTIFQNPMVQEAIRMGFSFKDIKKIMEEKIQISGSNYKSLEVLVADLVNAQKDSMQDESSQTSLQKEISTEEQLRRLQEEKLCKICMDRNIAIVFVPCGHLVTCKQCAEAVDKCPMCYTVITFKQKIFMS

| Compound | z-score [1] | z-score [2] | z-score [3] | composite z-score [4] | z-score [5] | z-score [6] | z-score [7] | z-score [8] | z-score [9] | composite z-score [10] |
| --- | --- | --- | --- | --- | --- | --- | --- | --- | --- | --- |
| COc1ccc(CCNC(=O)[C@@]2(C)c3ccccc3C(=O)N(Cc3ccc(OC(F)(F)F)cc3)[C@H]2c2ccc(CO)cc2)cc1 | 1.4 | -0.553 (inactive) | 0.979 (inactive) | -0.0074 (inactive) | 1.05 (inactive) | 0.362 (inactive) | 0.0466 (inactive) | -0.657 (inactive) | 1.3 | -0.031 |
| C=CCOC(=O)[C@@H]1[C@H]2C(=O)O[C@H](c3ccccc3)[C@H](c3ccccc3)N2[C@H](c2ccc(OCCOC(=O)[C@@H]3C[C@@H]4C(=O)N[C@@H](CC(C)C)C(=O)N4[C@@H]3c3ccc(O)cc3)cc2)[C@@]12C(=O)Nc1ccc(I)cc12 | 0.438 | 0.893 (inactive) | 0.246 (inactive) | -1.42 (inactive) | 0.848 (inactive) | 1.75 (inactive) | 0.703 (inactive) | -0.215 (inactive) | 0.676 | 0.155 |
| CCOC(=O)C[C@H]1[C@H](OC(=O)c2cc3ccccc3oc2=O)[C@@H](NC(=O)Cc2ccc(OC)cc2)c2cc(OCCCO)ccc2N1C(=O)Cc1ccc(OC)cc1 | 1.04 | -3.03 (inactive) | 1.26 (inactive) | -0.317 (inactive) | -0.234 (inactive) | -1.01 (inactive) | 1.76 (inactive) | 0.248 (inactive) | 0.918 | 0.177 |
| CN(C)CCCCNC(=O)[C@H]1C[C@H]2C(=O)N[C@@H](CCCCN(C)C)C(=O)N2[C@H]1c1ccc(O)cc1 | 0.828 | -1.95 (inactive) | 0.419 (inactive) | 0.245 (inactive) | 0.655 (inactive) | -1.52 (inactive) | 1.12 (inactive) | 1.67 (inactive) | 1.82 | -0.127 |
| COc1cccc(C)c1NC(=O)O[C@H]1[C@H](OC(=O)Nc2ccccc2)[C@@H](OC(=O)Nc2ccccc2)[C@@H](OC)O[C@@H]1CO | -2 | 0.748 (inactive) | -3.79 (inactive) | -0.0526 (inactive) | 1.28 (inactive) | 2.78 (inactive) | 0.655 (inactive) | -0.667 (inactive) | -2.85 | 0.06 |
| C=CCOC(=O)[C@H]1[C@@H]2C(=O)O[C@@H](c3ccccc3)[C@@H](c3ccccc3)N2[C@@H](c2ccc(OCCOC(=O)[C@H]3C[C@H]4C(=O)NCC(=O)N4[C@H]3c3ccc(O)cc3)cc2)[C@]12C(=O)Nc1ccccc12 | -0.0886 | 1.1 (inactive) | 1.02 (inactive) | 0.814 (inactive) | 0.916 (inactive) | 2.99 (inactive) | 0.504 (inactive) | -0.0754 (inactive) | 1.72 | -0.202 |
| C=C[C@H](C)[C@@H](OC(=O)Nc1ccc(SC)cc1)c1ccc(OCCO)cc1 | -1.01 | -0.773 (inactive) | -0.715 (inactive) | 0.918 (inactive) | 0.696 (inactive) | 1.08 (inactive) | -1.55 (inactive) | -1.71 (inactive) | -0.894 | -0.208 |
| COCCOC(=O)N1C(=O)[C@@]2(c3cc(C#CC4=CCCCC4)ccc31)[C@H](C(=O)N1CCCCCCC1)[C@H]1C(=O)O[C@H](c3ccccc3)[C@H](c3ccccc3)N1[C@@H]2c1ccccc1OCCO | 1.84 | 0.615 (inactive) | 0.209 (inactive) | -0.434 (inactive) | 0.526 (inactive) | 0.511 (inactive) | -0.294 (inactive) | -1.14 (inactive) | 0.185 | -0.0244 |
| C=C(COC)C(=O)CC[C@H](OC(C)=O)c1ccc(CO)o1 | 0.815 | -0.111 (inactive) | 0.324 (inactive) | -1.28 (inactive) | -0.517 (inactive) | -1.28 (inactive) | 0.581 (inactive) | 0.117 (inactive) | 0.875 | 0.194 |
| CCOC(=O)C[C@H]1[C@H](OC(=O)c2ccccc2-c2ccccc2)[C@@H](NC(=O)CC(C)C)c2cc(OCCCO)ccc2N1C(=O)c1ccccc1 | 0.928 | -1.04 (inactive) | 0.351 (inactive) | -0.6 (inactive) | 0.13 (inactive) | -0.71 (inactive) | 1.51 (inactive) | 0.973 (inactive) | -0.503 | 0.0412 |
| O=C1NC(=O)C2C1C=CC(C(O)c1ccc(F)cc1)N2Nc1ccc(Cl)cc1Cl (stereo not given) | -2.15 | -16.3 (active) | -1.28 (inactive) | 0.827 (inactive) | 1.06 (inactive) | -8.86 (active) | -0.2 (inactive) | -1.52 (inactive) | -1.79 | 0.285 |
| COc1cc(Cc2cc3c(c(CCc4ccccc4)n2)[Si](C(C)C)(C(C)C)O[C@H]3c2ccccc2)cc(OC)c1OC | -0.877 | -17.2 (active) | -0.489 (inactive) | -0.435 (inactive) | 0.113 (inactive) | -0.234 (inactive) | -0.264 (inactive) | -0.65 (inactive) | -0.163 | 0.355 |
| [N-]=[N+]=Nc1ccccc1C[C@@]1(C(=O)NCc2ccccc2)N=C(c2ccc(OCCCO)cc2)O[C@@H]1c1ccccc1 | 0.508 | -0.0233 (inactive) | -1.71 (inactive) | 0.889 (inactive) | 2.51 (inactive) | 1.17 (inactive) | 0.712 (inactive) | -0.489 (inactive) | -0.564 | 0.204 |
